The campaign covered roughly 5,500 compounds. About 2,000 (36%) were called active. Not shown: some 18% with an inconclusive outcome. Rule as the data show it: active = normalized growth mostly below about 0.91 (no sharp cut-off); inconclusive = no clear call, values can overlap the other calls; inactive = mostly above about 0.92. The list shows a part of the results.
Assay: chemical genetic growth profiling, strain panel (AID 1159580);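 also: tested at 20 µM; growth read once vehicle control cultures reached saturation at 30 °C; 1 = growth at the plate median or of vehicle wells; lower values mean less growth of the strain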
Conditions: growth OD

Measured: normalized growth

COc1ccc2c(c1OC)C(=O)O[C@H]2[C@H]1c2cc3c(cc2CCN1C)OCO3
inactive: S. cerevisiae deletion strains, locus YJR075W, strain HOC1, stronger effect = lower value 1 | S. cerevisiae deletion strains, locus YKL009W, strain mrt4, stronger effect = lower value 1.03 | S. cerevisiae deletion strains, locus YKL068W, stronger effect = lower value 1 | S. cerevisiae deletion strains, locus YKL085W, strain MDH1 (second series), stronger effect = lower value 1 | S. cerevisiae deletion strains, locus YKL085W, strain MDH1, stronger effect = lower value 1 | S. cerevisiae deletion strains, locus YKL160W, strain elf1, stronger effect = lower value 0.994 | S. cerevisiae deletion strains, locus YKL190W, strain CNB1, stronger effect = lower value 1 | S. cerevisiae deletion strains, locus YKR001C, strain vps1, stronger effect = lower value 1.03 | S. cerevisiae deletion strains, locus YKR026C, strain gcn3, stronger effect = lower value 1.01 | S. cerevisiae deletion strains, locus YKR091W, strain srl3, stronger effect = lower value 0.99 | S. cerevisiae deletion strains, locus YLL001W, strain dnm1, stronger effect = lower value 0.998 | S. cerevisiae deletion strains, locus YLL026W, stronger effect = lower value 1 | S. cerevisiae deletion strains, locus YLL041C, strain sdh2, stronger effect = lower value 1 | S. cerevisiae deletion strains, locus YLR027C, strain aat2, stronger effect = lower value 1 | S. cerevisiae deletion strains, locus YLR039C, strain RIC1, stronger effect = lower value 1.04 | S. cerevisiae deletion strains, locus YLR058C, strain SHM2, stronger effect = lower value 1 | S. cerevisiae deletion strains, locus YLR102C, strain apc9, stronger effect = lower value 1.01 | S. cerevisiae deletion strains, locus YLR113W, strain HOG1, stronger effect = lower value 1.05 | S. cerevisiae deletion strains, locus YLR221C, strain rsa3, stronger effect = lower value 0.998 | S. cerevisiae deletion strains, locus YLR258W, strain gsy2, stronger effect = lower value 1.01 | S. cerevisiae deletion strains, locus YLR262C, strain YPT6 (second series), stronger effect = lower value 1.01 | S. cerevisiae deletion strains, locus YLR262C, strain YPT6, stronger effect = lower value 1.03 | S. cerevisiae deletion strains, locus YLR268W, strain sec22, stronger effect = lower value 1.01 | S. cerevisiae deletion strains, locus YLR320W, strain mms22, stronger effect = lower value 1 | S. cerevisiae deletion strains, locus YLR330W, strain CHS5, stronger effect = lower value 1.01 | S. cerevisiae deletion strains, locus YLR342W, strain FKS1 (second series), stronger effect = lower value 0.981 | S. cerevisiae deletion strains, locus YLR342W, strain FKS1, stronger effect = lower value 0.996 | S. cerevisiae deletion strains, locus YLR357W, strain rsc2, stronger effect = lower value 1.03 | S. cerevisiae deletion strains, locus YLR370C, strain arc18, stronger effect = lower value 0.994 | S. cerevisiae deletion strains, locus YLR371W, strain rom2, stronger effect = lower value 1.02 | S. cerevisiae deletion strains, locus YLR384C, strain iki3, stronger effect = lower value 1 | S. cerevisiae deletion strains, locus YLR418C, strain cdc73, stronger effect = lower value 1.03 | S. cerevisiae deletion strains, locus YML016C, strain PPZ1, stronger effect = lower value 1 | S. cerevisiae deletion strains, locus YML032C, strain rad52, stronger effect = lower value 1.01 | S. cerevisiae deletion strains, locus YML120C, strain ndi1, stronger effect = lower value 0.987 | S. cerevisiae deletion strains, locus YML124C, strain tub3, stronger effect = lower value 1.01 | S. cerevisiae deletion strains, locus YMR058W, strain fet3, stronger effect = lower value 1 | S. cerevisiae deletion strains, locus YMR078C, strain ctf18, stronger effect = lower value 1 | S. cerevisiae deletion strains, locus YMR125W, strain sto1, stronger effect = lower value 0.991 | S. cerevisiae deletion strains, locus YMR129W, stronger effect = lower value 0.998 | S. cerevisiae deletion strains, locus YMR205C, strain PFK2, stronger effect = lower value 1 | S. cerevisiae deletion strains, locus YMR223W, strain ubp8, stronger effect = lower value 1 | S. cerevisiae deletion strains, locus YMR231W, strain pep5, stronger effect = lower value 0.999 | S. cerevisiae deletion strains, locus YMR263W, strain SAP30, stronger effect = lower value 1 | S. cerevisiae deletion strains, locus YMR307W, strain GAS1, stronger effect = lower value 1.05 | S. cerevisiae deletion strains, locus YNL067W, strain RPL9B, stronger effect = lower value 0.979 | S. cerevisiae deletion strains, locus YNL071W, strain lat1, stronger effect = lower value 0.994 | S. cerevisiae deletion strains, locus YNL128W, strain TEP1, stronger effect = lower value 0.984 | S. cerevisiae deletion strains, locus YNL153C, strain GIM3, stronger effect = lower value 1 | S. cerevisiae deletion strains, locus YNL183C, strain NPR1, stronger effect = lower value 0.979 | S. cerevisiae deletion strains, locus YNL209W, strain ssb2, stronger effect = lower value 1 | S. cerevisiae deletion strains, locus YNL233W, strain BNI4, stronger effect = lower value 1.01 | S. cerevisiae deletion strains, locus YNL248C, strain rpa49, stronger effect = lower value 0.988 | S. cerevisiae deletion strains, locus YNL250W, strain rad50, stronger effect = lower value 1 | S. cerevisiae deletion strains, locus YNL271C, strain bni1, stronger effect = lower value 1 | S. cerevisiae deletion strains, locus YNL298W, strain CLA4, stronger effect = lower value 1.01 | S. cerevisiae deletion strains, locus YNL307C, strain MCK1, stronger effect = lower value 1.01 | S. cerevisiae deletion strains, locus YNL322C, strain KRE1 (second series), stronger effect = lower value 1.01 | S. cerevisiae deletion strains, locus YNL322C, strain KRE1, stronger effect = lower value 1 | S. cerevisiae deletion strains, locus YNR049C, strain mso1, stronger effect = lower value 0.995 | S. cerevisiae deletion strains, locus YNR052C, strain pop2, stronger effect = lower value 0.999 | S. cerevisiae deletion strains, locus YOL006C, strain TOP1, stronger effect = lower value 1.03 | S. cerevisiae deletion strains, locus YOL012C, strain htz1 0.872 | S. cerevisiae deletion strains, locus YOL147C, strain pex11, stronger effect = lower value 1.01 | S. cerevisiae deletion strains, locus YOR001W, strain rrp6, stronger effect = lower value 0.995 | S. cerevisiae deletion strains, locus YOR061W, strain CKA2, stronger effect = lower value 1 | S. cerevisiae deletion strains, locus YOR069W, strain VPS5, stronger effect = lower value 0.997 | S. cerevisiae deletion strains, locus YOR070C, strain gyp1, stronger effect = lower value 0.995 | S. cerevisiae deletion strains, locus YOR080W, strain dia2, stronger effect = lower value 1 | S. cerevisiae deletion strains, locus YOR083W, strain WHI5, stronger effect = lower value 0.988 | S. cerevisiae deletion strains, locus YOR106W, strain vam3, stronger effect = lower value 1.02 | S. cerevisiae deletion strains, locus YOR136W, strain idh2, stronger effect = lower value 1 | S. cerevisiae deletion strains, locus YOR144C, strain elg1, stronger effect = lower value 1.01 | S. cerevisiae deletion strains, locus YOR184W, strain ser1, stronger effect = lower value 0.999 | S. cerevisiae deletion strains, locus YOR231W, strain MKK1, stronger effect = lower value 1.06 | S. cerevisiae deletion strains, locus YOR265W, strain rbl2, stronger effect = lower value 1 | S. cerevisiae deletion strains, locus YOR270C, strain vph1, stronger effect = lower value 0.998 | S. cerevisiae deletion strains, locus YOR290C, strain snf2, stronger effect = lower value 0.975 | S. cerevisiae deletion strains, locus YOR316C, strain cot1, stronger effect = lower value 1 | S. cerevisiae deletion strains, locus YPL051W, strain arl3, stronger effect = lower value 0.982 | S. cerevisiae deletion strains, locus YPL055C, strain LGE1, stronger effect = lower value 0.986 | S. cerevisiae deletion strains, locus YPL078C, strain atp4, stronger effect = lower value 0.996 | S. cerevisiae deletion strains, locus YPL106C, strain sse1, stronger effect = lower value 0.982 | S. cerevisiae deletion strains, locus YPL240C, strain hsp82, stronger effect = lower value 1 | S. cerevisiae deletion strains, locus YPL241C, strain CIN2, stronger effect = lower value 0.997 | S. cerevisiae deletion strains, locus YPL256C, strain CLN2, stronger effect = lower value 1.03 | S. cerevisiae deletion strains, locus YPR119W, strain clb2, stronger effect = lower value 1.01 | S. cerevisiae deletion strains, locus YPR141C, strain kar3, stronger effect = lower value 1.01 | S. cerevisiae deletion strains, locus YPR163C, strain tif3, stronger effect = lower value 1.02 | S. cerevisiae deletion strains, locus YPR167C, strain met16, stronger effect = lower value 1.01 | S. cerevisiae deletion strains, strain wtn01, stronger effect = lower value 1.01 | S. cerevisiae strains, strain wild type, stronger effect = lower value 0.982

Reference: PubChem BioAssay AID1159580 (chemical genetic matrix, 2015)
